PubChem BioAssay (EPA / NIEHS)
Records with an inconclusive call do not appear. The source made the active and inactive calls. How the source made its calls: active means hit-call score of the fitted dose curve at least 0.9, where 1 is the maximum; inconclusive means response in the unintended direction; inactive means score below 0.9.

System: not listed separately
Test: ATG_GAL4_TRANS: Attagene TRANS-FACTORIAL HepG2 Assay for GAL4 (Internal Marker) (AID 2282976)
Details: HepG2 Attagene TRANS GAL4 internal marker reporter
In short: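 First, HepG2 cells were transfected with reporter units under GAL4-UAS control. Next, they were treated with chemical for 24 h. Finally, RNA was reverse-transcribed, PCR-amplified, FAM-labelled and resolved by capillary electrophoresis, with induction scored against DMSO.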

Row | SMILES | outcome
1 | O=C(Oc1ccccc1)c1ccccc1O | inactive
2 | Cc1ccc(C)c(OCCCC(C)(C)C(=O)O)c1 | inactive
3 | CCCSSCCC | inactive
4 | CC(CC(C)C)=NO | inactive
5 | COc1ccc(C(=O)c2ccccc2)c(O)c1 | inactive
6 | C=CC(=O)OCC(C)OCC(C)OCC(C)OC(=O)C=C (stereo not drawn) | inactive
7 | O=C(Oc1ccccc1)c1ccccc1C(=O)Oc1ccccc1 | inactive
8 | CC1(C)C(=O)N(CO)C(=O)N1CO | inactive
9 | CC(=O)OC(C)c1ccccc1 (stereo not drawn) | inactive
10 | CC1OC(=O)C(C)OC1=O (stereo not drawn) | inactive

Target: Estrogen-related receptor gamma (Homo sapiens) (UniProt P62508)
Test: ATG_ERRg_TRANS: Attagene TRANS-FACTORIAL HepG2 Assay for human Estrogen-Related Receptor gamma (ERRg) (AID 2282977);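 further: hits increase reporter signal over DMSO so potencies reflect activators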
Details: HepG2 Attagene TRANS reporter, ERRg transactivation
In short: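 Exogenous NR-Gal4 chimera activity measured as reporter transcript induction after 24 h in transiently transfected HepG2 cells. RNA reverse-transcribed, PCR-amplified, 6-FAM-labelled and resolved by capillary electrophoresis; increase over DMSO baseline.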

Sequence of Estrogen-related receptor gamma (Homo sapiens) (P62508 whole entry, looked up): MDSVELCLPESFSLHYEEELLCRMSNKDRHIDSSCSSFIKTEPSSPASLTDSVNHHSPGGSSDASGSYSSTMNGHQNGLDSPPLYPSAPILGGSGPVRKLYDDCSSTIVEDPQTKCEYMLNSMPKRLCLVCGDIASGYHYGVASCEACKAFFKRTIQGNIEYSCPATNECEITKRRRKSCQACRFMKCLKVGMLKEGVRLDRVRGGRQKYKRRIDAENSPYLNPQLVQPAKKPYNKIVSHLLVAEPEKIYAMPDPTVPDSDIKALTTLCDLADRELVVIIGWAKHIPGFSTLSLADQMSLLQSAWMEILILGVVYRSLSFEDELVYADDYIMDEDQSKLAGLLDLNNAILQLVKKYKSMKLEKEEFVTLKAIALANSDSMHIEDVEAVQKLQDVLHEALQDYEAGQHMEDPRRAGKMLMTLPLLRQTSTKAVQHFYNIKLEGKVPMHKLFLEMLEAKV

Row | SMILES | outcome
12 | O=C(O)c1cc(O)c2ccccc2c1O | inactive
13 | CC(C)(CO)C(O)C(=O)NCCCO (stereo not drawn) | inactive
14 | CC(C)c1ccc2ncccc2c1 | inactive
15 | N=C1C=CC(=C(c2ccc(N)cc2)c2ccc(N)cc2)C=C1 | inactive
16 | O=C(Cl)c1c(Cl)c(Cl)c(C(=O)Cl)c(Cl)c1Cl | inactive

Target: Glucocorticoid receptor (Homo sapiens) (UniProt P04150)
Test: ATG_GR_TRANS: Attagene TRANS-FACTORIAL HepG2 Assay for human Glucocorticoid Receptor (GR) (AID 2282978);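 further: activators score as hits since higher reporter transcript over DMSO is fitted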
Details: HepG2 Attagene TRANS GR reporter, mRNA transcription
In short: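 Reporter transcript levels, detected by fluorescence after RT-PCR and capillary electrophoresis, served as the endpoint. HepG2 cells bearing transfected GAL4-UAS reporters responsive to NR-GAL4 chimeras were incubated with compound 24 h; DMSO defined baseline.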

Sequence of Glucocorticoid receptor (Homo sapiens) (P04150 whole entry, looked up): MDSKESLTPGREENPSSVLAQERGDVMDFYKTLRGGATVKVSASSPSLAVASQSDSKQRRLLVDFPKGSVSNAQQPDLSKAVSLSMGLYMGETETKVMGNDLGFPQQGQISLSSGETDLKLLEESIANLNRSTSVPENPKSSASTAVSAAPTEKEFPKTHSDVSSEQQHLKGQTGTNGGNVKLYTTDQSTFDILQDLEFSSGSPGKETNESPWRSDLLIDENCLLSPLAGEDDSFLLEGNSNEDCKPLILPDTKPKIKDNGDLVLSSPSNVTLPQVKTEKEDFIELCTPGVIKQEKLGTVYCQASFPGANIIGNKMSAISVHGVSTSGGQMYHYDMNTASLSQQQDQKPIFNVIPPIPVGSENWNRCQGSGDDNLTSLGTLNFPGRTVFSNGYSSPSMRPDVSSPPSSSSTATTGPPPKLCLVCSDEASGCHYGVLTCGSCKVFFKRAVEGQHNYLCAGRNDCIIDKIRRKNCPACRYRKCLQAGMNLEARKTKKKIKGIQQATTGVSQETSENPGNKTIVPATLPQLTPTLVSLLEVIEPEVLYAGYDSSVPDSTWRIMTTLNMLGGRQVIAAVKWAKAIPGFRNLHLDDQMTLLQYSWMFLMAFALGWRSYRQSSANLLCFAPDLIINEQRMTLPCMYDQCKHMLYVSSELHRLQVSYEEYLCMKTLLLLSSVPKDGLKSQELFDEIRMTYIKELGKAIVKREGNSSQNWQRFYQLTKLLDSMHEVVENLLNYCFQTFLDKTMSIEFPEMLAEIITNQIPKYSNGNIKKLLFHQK

Row | SMILES | outcome | AC50
17 | O=C1c2ccccc2C(=O)c2cc(S(=O)(=O)O)ccc21 | inactive | 
18 | O=C(O)c1cc(O)c2ccccc2c1O | inactive | 
19 | Cc1c(C(=O)c2c[nH]n(C)c2=O)ccc(S(C)(=O)=O)c1C1=NOCC1 | inactive | 
20 | O=C1CCCCCCCCCCC1 | inactive | 
21 | CCCSSCCC | inactive | 
22 | CC1(C)CCC[C@]2(C)[C@H]3CC(=O)O[C@]3(C)CC[C@@H]12 | inactive | 
23 | O=C(Cl)c1c(Cl)c(Cl)c(C(=O)Cl)c(Cl)c1Cl | inactive | 
24 | CC(C)(C)N | inactive | 
25 | CCCC1CCCC(=O)O1 (stereo not drawn) | inactive | 
26 | COc1ccc(C(=O)c2ccccc2)c(O)c1 | inactive | 
27 | CCCCOCCOC(=O)COc1ccc(Cl)cc1Cl | inactive | 
28 | O=C(Oc1ccccc1)c1ccccc1C(=O)Oc1ccccc1 | inactive | 
29 | C=C[C@@]1(C)CC(=O)[C@]2(O)[C@@]3(C)[C@@H](O)CCC(C)(C)[C@@H]3[C@H](O)[C@H](OC(C)=O)[C@@]2(C)O1 |  | 42.5 µM (active)
30 | O=C(OCc1ccccc1)c1ccc(O)cc1 | inactive | 
31 | CC(=O)OC(C)c1ccccc1 (stereo not drawn) | inactive | 
33 | CCCCC1CCC(=O)O1 (stereo not drawn) | inactive | 
34 | CC(=O)CCC1=C(C)CCCC1(C)C | inactive | 
35 | Nc1cccc(N)n1 | inactive | 

Target: Bile acid receptor (Homo sapiens) (UniProt Q96RI1)
Test: ATG_FXR_TRANS: Attagene TRANS-FACTORIAL HepG2 Assay for Farnesoid X Receptor (FXR) (AID 2282979);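 further: hits raise reporter mRNA above DMSO so AC50 marks FXR activation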
Details: HepG2 Attagene TRANS FXR-GAL4 reporter transcription
In short: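 Transient transfection of HepG2 with multiplexed GAL4-UAS reporter units; exogenous FXR-GAL4 chimera. Dose 24 h → TriZol RNA → oligo(dT) RT → PCR, 6-FAM primer extension, HpaI cut → CE. Gain vs DMSO.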

Sequence of Bile acid receptor (Homo sapiens) (Q96RI1 whole entry, looked up): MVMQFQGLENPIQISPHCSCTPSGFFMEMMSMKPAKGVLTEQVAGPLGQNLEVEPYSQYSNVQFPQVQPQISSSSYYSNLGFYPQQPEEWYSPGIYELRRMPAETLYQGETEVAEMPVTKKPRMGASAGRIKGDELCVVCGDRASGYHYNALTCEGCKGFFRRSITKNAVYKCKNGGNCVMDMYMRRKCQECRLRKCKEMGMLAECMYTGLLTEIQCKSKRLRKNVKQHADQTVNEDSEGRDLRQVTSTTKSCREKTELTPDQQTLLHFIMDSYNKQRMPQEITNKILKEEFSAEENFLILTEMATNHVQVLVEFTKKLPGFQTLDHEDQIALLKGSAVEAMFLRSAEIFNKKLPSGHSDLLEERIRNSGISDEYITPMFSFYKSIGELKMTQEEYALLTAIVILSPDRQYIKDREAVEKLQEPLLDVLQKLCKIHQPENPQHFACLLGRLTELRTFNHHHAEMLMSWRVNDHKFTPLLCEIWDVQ

Row | SMILES | outcome
36 | CC1=C(O)C(=O)C(C)O1 (stereo not drawn) | inactive
37 | C=CCCCCCCCCOC(C)=O | inactive
38 | CCCCCCCCCCCCCc1ccccc1 | inactive
39 | CC(C)(CO)C(O)C(=O)NCCCO (stereo not drawn) | inactive
40 | Clc1cccnc1 | inactive
41 | CC(C)c1ccc2ncccc2c1 | inactive
42 | CC1(C)CCC[C@]2(C)[C@H]3CC(=O)O[C@]3(C)CC[C@@H]12 | inactive
43 | O=C(Cl)c1c(Cl)c(Cl)c(C(=O)Cl)c(Cl)c1Cl | inactive
44 | CCOC(=O)OC(=O)OCC | inactive
45 | COc1ccc(C(=O)c2ccccc2)c(O)c1 | inactive
46 | CC1(C)C(=O)N(CO)C(=O)N1CO | inactive
47 | O=C(OCc1ccccc1)c1ccc(O)cc1 | inactive
48 | Cc1noc(NS(=O)(=O)c2ccc(N)cc2)c1C | inactive

Target: Oxysterols receptor LXR-alpha (Homo sapiens) (UniProt Q13133)
Test: ATG_LXRa_TRANS: Attagene TRANS-FACTORIAL HepG2 Assay for human Liver X Receptor alpha (LXRa) (AID 2282980)
Details: HepG2 Attagene TRANS reporter, LXRa transactivation
In short: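 Transfect HepG2 with GAL4-UAS multiplex reporter constructs (TRANS format, chimeric receptor-GAL4); treat 24 h; extract RNA, reverse-transcribe, PCR-amplify, FAM-label, HpaI-digest; resolve fragments by capillary electrophoresis. Upward response vs DMSO.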

Sequence of Oxysterols receptor LXR-alpha (Homo sapiens) (Q13133 whole entry, looked up): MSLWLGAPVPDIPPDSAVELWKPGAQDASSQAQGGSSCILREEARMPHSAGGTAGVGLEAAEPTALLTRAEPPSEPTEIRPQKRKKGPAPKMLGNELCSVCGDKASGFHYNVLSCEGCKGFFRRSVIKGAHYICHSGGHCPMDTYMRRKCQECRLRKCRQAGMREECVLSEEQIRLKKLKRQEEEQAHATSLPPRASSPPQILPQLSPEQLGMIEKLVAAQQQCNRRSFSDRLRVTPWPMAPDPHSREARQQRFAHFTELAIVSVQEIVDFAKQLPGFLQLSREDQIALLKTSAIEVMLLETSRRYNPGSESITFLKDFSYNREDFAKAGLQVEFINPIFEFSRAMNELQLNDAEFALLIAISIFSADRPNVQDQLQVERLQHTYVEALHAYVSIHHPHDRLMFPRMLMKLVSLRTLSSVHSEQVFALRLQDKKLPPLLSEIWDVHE

Row | SMILES | outcome
49 | CCCCNS(=O)(=O)c1ccc(C)cc1 | inactive
50 | O=C1c2ccccc2C(=O)c2cc(S(=O)(=O)O)ccc21 | inactive
51 | O=C(O)c1cc(O)c2ccccc2c1O | inactive
52 | O=C1CCCCCCCCCCC1 | inactive
53 | Cc1ccc(C)c(OCCCC(C)(C)C(=O)O)c1 | inactive
54 | CC(C)(CO)C(O)C(=O)NCCCO (stereo not drawn) | inactive
55 | Clc1cccnc1 | inactive
56 | CC1(C)CCC[C@]2(C)[C@H]3CC(=O)O[C@]3(C)CC[C@@H]12 | inactive
57 | O=C(Cl)c1c(Cl)c(Cl)c(C(=O)Cl)c(Cl)c1Cl | inactive
58 | CCOC(=O)OC(=O)OCC | inactive
59 | CCCC1CCCC(=O)O1 (stereo not drawn) | inactive
60 | CC1(C)C(=O)N(CO)C(=O)N1CO | inactive
61 | C=C[C@@]1(C)CC(=O)[C@]2(O)[C@@]3(C)[C@@H](O)CCC(C)(C)[C@@H]3[C@H](O)[C@H](OC(C)=O)[C@@]2(C)O1 | inactive
62 | O=C(OCc1ccccc1)c1ccc(O)cc1 | inactive
63 | CCC(C)N (stereo not drawn) | inactive
64 | CCCCC1CCC(=O)O1 (stereo not drawn) | inactive
65 | CC(=O)CCC1=C(C)CCCC1(C)C | inactive
66 | Cc1noc(NS(=O)(=O)c2ccc(N)cc2)c1C | inactive

Target: Oxysterols receptor LXR-beta (Homo sapiens) (UniProt P55055)
Test: ATG_LXRb_TRANS: Attagene TRANS-FACTORIAL HepG2 Assay for human Liver X Receptor beta (LXRb) (AID 2282981)
Details: HepG2 Attagene TRANS GAL4-LXRb reporter, mRNA
In short: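 After 24 h chemical treatment of transfected HepG2 cells carrying exogenous NR-Gal4 chimeras, reporter mRNA was quantified by fluorescent RT-PCR and capillary electrophoresis; activity taken as increase over DMSO controls.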

Sequence of Oxysterols receptor LXR-beta (Homo sapiens) (P55055 whole entry, looked up): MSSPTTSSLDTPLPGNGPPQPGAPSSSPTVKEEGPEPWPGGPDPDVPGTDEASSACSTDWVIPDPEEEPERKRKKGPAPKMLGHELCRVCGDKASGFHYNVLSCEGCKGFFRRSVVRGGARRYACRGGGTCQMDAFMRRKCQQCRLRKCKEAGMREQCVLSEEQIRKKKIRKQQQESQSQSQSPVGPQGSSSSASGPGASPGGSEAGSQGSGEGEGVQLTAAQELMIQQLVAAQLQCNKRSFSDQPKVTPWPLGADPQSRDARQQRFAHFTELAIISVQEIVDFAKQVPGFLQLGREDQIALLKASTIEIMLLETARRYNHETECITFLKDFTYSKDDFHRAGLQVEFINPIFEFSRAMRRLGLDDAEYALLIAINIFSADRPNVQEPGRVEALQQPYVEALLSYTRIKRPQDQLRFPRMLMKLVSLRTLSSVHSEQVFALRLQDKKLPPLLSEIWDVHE

Row | SMILES | outcome
67 | CCCCNS(=O)(=O)c1ccc(C)cc1 | inactive
68 | O=C(Oc1ccccc1)c1ccccc1O | inactive
69 | O=C1c2ccccc2C(=O)c2cc(S(=O)(=O)O)ccc21 | inactive
70 | O=C(O)c1cc(O)c2ccccc2c1O | inactive
71 | O=C1CCCCCCCCCCC1 | inactive
72 | CCCCCCCCCCCCCc1ccccc1 | inactive
73 | Cc1ccc(C)c(OCCCC(C)(C)C(=O)O)c1 | inactive
74 | Clc1cccnc1 | inactive
75 | CC(C)(C)N | inactive
76 | CCOC(=O)OC(=O)OCC | inactive
77 | COc1ccc(C(=O)c2ccccc2)c(O)c1 | inactive
78 | C=CC(=O)OCC(C)OCC(C)OCC(C)OC(=O)C=C (stereo not drawn) | inactive
79 | CC1(C)C(=O)N(CO)C(=O)N1CO | inactive
81 | CCCCC1CCC(=O)O1 (stereo not drawn) | inactive
82 | CC=C(C)C(C)=O | inactive
83 | CC(=O)CCC1=C(C)CCCC1(C)C | inactive
